± gives the standard deviation of the averaged measurements.
Experiments:
DLD1 [1] = assay: cell viability (CellTiter-Glo) relative to plate median (fraction of plate median); higher = more viable cells; details: 5 µM; treatment time 24 h; reporter: 7TFP
In short: (§1)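 On parallel plates, a Tecan F500 reader recorded either firefly luciferase or CellTiterGlo luminescence. The plates held colorectal cancer cells stably transduced with lentiviral TCF/Wnt firefly luciferase reporters (7TFP or TCF4/Wnt), seeded in 384-well format and treated 24 h later with library compounds at a final 5 µM for 24 h. Per-well signals were normalised to the plate median (webcellHTS2, additive, no log transformation), and two independent replicates were averaged.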

HCT116 = assay: as above; details: 5 µM; treatment time 24 h; reporter: TCF4/Wnt
In short: as §1

SW480 [2] = assay: as above; details: 5 µM; treatment time 24 h; reporter: 7TFP
In short: as §1

DLD1 [3] = assay: TCF/Wnt firefly luciferase reporter signal relative to plate median (fraction of plate median); higher = higher Wnt reporter signal; details: 5 µM; treatment time 24 h; reporter: 7TFP
In short: as §1

SW480 [4] = assay: as above; details: 5 µM; treatment time 24 h; reporter: 7TFP
In short: as §1

Compound | cell viability (DLD1 [1]) | cell viability (HCT116) | cell viability (SW480 [2]) | TCF/Wnt firefly luciferase reporter signal (DLD1 [3]) | TCF/Wnt firefly luciferase reporter signal (SW480 [4])
COc1ccc2c3c([nH]c2c1)C(C)=NCC3 | 1.03 ± 0.059 | 0.971 ± 0.069 | 0.999 ± 0.03 | 1.25 ± 0.021 | 1.15 ± 0.071
CC(C)C[C@H](CN)CC(=O)O | 1.03 ± 0.073 | 1.05 ± 0.1 | 1.04 ± 0.014 | 1.09 ± 0.064 | 0.936 ± 0.011
CN1[C@H]2C[C@H](OC(=O)[C@H](CO)c3ccccc3)C[C@@H]1[C@@H](O)C2 | 0.934 ± 0.033 | 1 ± 0.039 | 0.957 ± 0.03 | 0.924 ± 0.025 | 0.94 ± 0.073
COC(=O)[C@]1(C)CC[C@]2(C)CC[C@]3(C)C4=CC=C5C(=CC(=O)C(O)=C5C)[C@]4(C)CC[C@@]3(C)[C@@H]2C1 | 0.981 ± 0.0085 | 1.16 ± 0.05 | 1.03 ± 0.014 | 1.11 ± 0.071 | 1.03 ± 0.08
COc1ccc2[nH]cc(CCN)c2c1 | 1.09 ± 0.078 | 1.06 ± 0.086 | 1.04 ± 0.093 | 0.924 ± 0.095 | 1.06 ± 0.014
COc1cc(OC)c2c(c1)O[C@H](c1ccc(OC)c(OC)c1)[C@@H](O)C2 | 0.924 ± 0.071 | 0.955 ± 0.047 | 0.973 ± 0.096 | 0.952 ± 0.023 | 1.01 ± 0.014
CC(=O)O[C@@H]1C[C@H]2C(C)(C)C(=O)C=C[C@]2(C)[C@H]2CC[C@]3(C)C(=CC(=O)O[C@H]3c3ccoc3)[C@@]21C | 0.99 ± 0.086 | 0.997 ± 0.075 | 0.963 ± 0.016 | 1.03 ± 0.1 | 0.975 ± 0.05
CCC[C@H]1CCCCN1 | 1.01 ± 0.021 | 0.936 ± 0.046 | 0.983 ± 0.039 | 1.04 | 1.05 ± 0.087
CC1(C)C(=O)[C@@H]2O[C@@H]2[C@@]2(C)C1C[C@@H](O)[C@]1(C)C2CC[C@@]2(C)[C@H](c3ccoc3)OC(=O)C3OC321 (stereo partly drawn) [1,2alpha-EPOXYDEACETOXYDIHYDROGEDUNIN] | 1.01 ± 0.032 | 1.12 ± 0.099 | 1.01 ± 0.056 | 0.962 ± 0.013 | 0.957 ± 0.22
O=C1C(Cl)=C(Cl)C(=O)C(Cl)=C1Cl | 0.967 ± 0.061 | 0.977 ± 0.033 | 0.991 ± 0.028 | 0.997 ± 0.16 | 1.02 ± 0.065
CC(=O)O[C@H]1[C@H]2[C@@H](OC(=O)Cc3ccccc3)[C@@H](C)C[C@]2(OC(C)=O)C(=O)/C(C)=C/[C@@H]2[C@H](CC[C@@]13CO3)C2(C)C | 1.06 ± 0.097 | 1.01 ± 0.086 | 1.06 ± 0.021 | 1.09 ± 0.014 | 1.075 ± 0.0071
Oc1cccc2cccnc12 | 0.9665 ± 0.0035 | 0.967 ± 0.075 | 1.1 ± 0.028 | 1.03 ± 0.09 | 0.793 ± 0.037
N[C@H](CO)Cc1ccccc1 | 0.998 ± 0.059 | 0.982 ± 0.12 | 0.981 ± 0.0042 | 0.901 ± 0.09 | 0.761 ± 0.19
COP(=S)(OC)Oc1ccc(SC)c(C)c1 | 1 ± 0.014 | 1.07 ± 0.085 | 1.04 ± 0.042 | 1.07 ± 0.028 | 1.01 ± 0.1
Cc1nccc2c1[nH]c1cc(O)ccc12 | 0.984 ± 0.0099 | 0.978 ± 0.06 | 1.01 ± 0.018 | 1.01 ± 0.03 | 0.978 ± 0.046
CN(C)C(=O)Oc1ccc[n+](C)c1 | 1.04 ± 0.042 | 1.04 ± 0.11 | 1.02 | 1.08 ± 0.078 | 1.05 ± 0.035
CC(=O)Oc1ccc(/C=C/c2cc(OC(C)=O)cc(OC(C)=O)c2)cc1 | 1.05 ± 0.042 | 1.02 ± 0.014 | 1.09 ± 0.021 | 1.14 ± 0.26 | 1.17 ± 0.078
CC[C@@]1(O)C[C@H](O[C@H]2C[C@H](N(C)C)[C@H](O)[C@H](C)O2)c2c(cc3c(c2O)C(=O)c2c(O)ccc(O)c2C3=O)[C@H]1C(=O)OC | 0.893 ± 0.075 | 0.548 ± 0.029 | 1.05 ± 0.042 | 0.569 ± 0.068 | 0.711 ± 0.016
O=C([O-])Cc1ccccc1.[Na+] | 0.97 ± 0.0057 | 0.906 ± 0.1 | 0.971 ± 0.021 | 0.923 ± 0.04 | 0.896 ± 0.0042
C=C(C)[C@H]1Cc2c(ccc3c(=O)c4c(oc23)COc2cc(OC)c(OC)cc2-4)O1 | 1.07 ± 0.12 | 1 ± 0.041 | 1.12 ± 0.2 | 1.04 ± 0.099 | 0.919 ± 0.13
O=c1[nH]c2ccccc2n1C1CCN(CCCC(c2ccc(F)cc2)c2ccc(F)cc2)CC1 | 0.95 ± 0.013 | 0.922 ± 0.065 | 1.01 ± 0.019 | 1.02 ± 0.014 | 0.88 ± 0.12
OCC(O)Cc1ccc2c(c1)OCO2 (stereo not given) | 1.03 ± 0.095 | 1.04 ± 0.014 | 1.02 ± 0.033 | 0.922 ± 0.091 | 0.985 ± 0.036
COC1=C[C@]23CCCN2CCc2cc4c(cc2[C@@H]3[C@@H]1O)OCO4 | 0.98 ± 0.14 | 1.01 ± 0.035 | 1.01 ± 0.021 | 0.997 ± 0.32 | 0.953 ± 0.067
[O-][n+]1ccccc1[S-].[O-][n+]1ccccc1[S-].[Zn+2] | 0.515 ± 0.32 | 0.19 ± 0.11 | 0.628 ± 0.13 | 0.216 ± 0.13 | 0.165 ± 0.15
C[C@@H]1O[C@@H](O[C@H]2CC[C@]3(C=O)[C@H]4CC[C@]5(C)[C@@H](C6=CC(=O)OC6)CC[C@]5(O)[C@@H]4CC[C@]3(O)C2)[C@H](O)[C@H](O)[C@H]1O | 0.885 ± 0.13 | 0.4 ± 0.12 | 0.913 ± 0.025 | 0.178 ± 0.15 | 0.263 ± 0.043
C[C@]12CCC(=O)C(O)=C1CC[C@@H]1[C@@H]2CC[C@]2(C)C(=O)CC[C@@H]12 | 0.956 ± 0.011 | 0.996 ± 0.076 | 0.9485 ± 0.0021 | 1.01 ± 0.023 | 1.01 ± 0.073

— the supplement of paper PMC6522484
